PubChem BioAssay (Tox21)
Inconclusive results are not listed. Active and inactive are the calls of the source. Unless noted, calls follow the shape of the full dose curve.

Key:
[1] = Nuclear factor erythroid 2-related factor 2/antioxidant responsive element (Nrf2/ARE) small molecule agonists: qHTS cell viability counter screen in human keratinocytes (AID 1919968; active = well fitted curve in the direction sought with a large enough effect in the repeat runs; an effect the other way counts as inactive or inconclusive; also: nearly all actives have a fitted effect of over 55% in size)
Method in brief: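 KeratinoSens cells (HaCaT keratinocytes stably carrying an ARE-luciferase reporter) were seeded at 1,500 cells/well and rested 5 h at 37 C/5% CO2. They were then exposed to compounds in DMSO for 23 h. Viability was read by CellTiter-Fluor fluorescence after 1 h.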

[2] = Nuclear factor erythroid 2-related factor 2/antioxidant responsive element (Nrf2/ARE) small molecule agonists: luciferase reporter gene qHTS assay in human keratinocytes (AID 1919969); also: nearly all actives have a fitted effect of over 35% in size; also: potency is read from the fitted curve at half-maximal effect
[3] = biological target: Gonadotropin-releasing hormone receptor (Homo sapiens) (UniProt P30968); experiment: Human gonadotropin-releasing hormone receptor (GnRHR) small molecule agonists, calcium flux assay in GnRHR-HEK293 cells (AID 1920063); also: nearly all actives have a fitted effect of over 35% in size
Chain of Gonadotropin-releasing hormone receptor (Homo sapiens) (P30968 whole entry, looked up): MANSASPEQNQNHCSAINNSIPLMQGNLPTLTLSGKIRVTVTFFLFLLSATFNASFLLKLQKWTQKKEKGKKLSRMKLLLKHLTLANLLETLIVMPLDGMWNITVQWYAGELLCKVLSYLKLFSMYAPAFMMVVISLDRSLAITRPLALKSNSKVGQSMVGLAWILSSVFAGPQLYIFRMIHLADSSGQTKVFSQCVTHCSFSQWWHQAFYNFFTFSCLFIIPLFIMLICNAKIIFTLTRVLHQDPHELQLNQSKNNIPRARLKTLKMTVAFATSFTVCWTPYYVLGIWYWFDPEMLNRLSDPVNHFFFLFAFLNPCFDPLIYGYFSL
Method in brief: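 HEK293 cells stably expressing human GnRHR were plated 18 h at 37 °C, loaded with calcium dye 1 h at 37 °C, then given compound in agonist mode; fluorescence (Ex/Em 480/540) read kinetically for 3 min at 1 s intervals.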

[4] = biological target: KiSS-1 receptor (Homo sapiens) (UniProt Q969F8); experiment: Human kisspeptin (KISS1R) small molecule agonists, calcium flux assay in KISS1R-HEK293 cells (AID 1920064; active = well fitted curve in the direction sought with a large enough effect in the repeat runs; an effect the other way counts as inactive or inconclusive)
Chain of KiSS-1 receptor (Homo sapiens) (Q969F8 whole entry, looked up): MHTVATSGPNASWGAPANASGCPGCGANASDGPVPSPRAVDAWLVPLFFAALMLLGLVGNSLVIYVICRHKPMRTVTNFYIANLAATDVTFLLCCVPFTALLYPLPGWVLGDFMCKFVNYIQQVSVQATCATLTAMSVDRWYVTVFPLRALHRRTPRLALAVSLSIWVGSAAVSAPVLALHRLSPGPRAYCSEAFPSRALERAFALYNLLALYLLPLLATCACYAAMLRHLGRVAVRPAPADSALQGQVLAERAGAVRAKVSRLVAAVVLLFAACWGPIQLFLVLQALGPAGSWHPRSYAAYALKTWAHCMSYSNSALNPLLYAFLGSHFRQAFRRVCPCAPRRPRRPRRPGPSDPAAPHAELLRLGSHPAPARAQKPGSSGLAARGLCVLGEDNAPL
Method in brief: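 HEK293 cells stably expressing human KISS1R were plated 18 h at 37 °C, loaded with calcium dye for 1 h at 37 °C, then given compound by pin tool. Fluorescence (Ex/Em 480/540) was read kinetically for 3 min.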

[5] = G protein-coupled receptor (GPCR) small molecule agonists, calcium flux assay: HEK293 wild type cell line counter screen (AID 1920065)
Method in brief: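 Cells were plated and cultured 18 h at 37 C/5% CO2, then loaded with calcium dye for 1 h at 37 C. Compounds in DMSO were pin-transferred in agonist mode, and fluorescence (Ex/Em 480/540) was read kinetically for 3 min at 1 s intervals.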

[6] = p53 small molecule agonists, cell-based qHTS assay with human liver microsomes (AID 1963577)
Method in brief: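 p53RE-bla reporter cells were pre-incubated 5 h at 37 C, then treated with compounds plus human liver microsomes (0.5 mg/mL final) and NADPH (0.5 mg/mL final) for 16 h at 37 C. Beta-lactamase activity was read by LiveBLAzer fluorescence after 2 h at room temperature.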

[7] = p53 small molecule agonists, cell-based qHTS assay with rat liver microsomes (AID 1963578)
Method in brief: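 p53RE-bla cells were exposed to compounds together with rat liver microsomes (0.5 mg/mL final) and NADPH (0.5 mg/mL final) for 16 h at 37 C, then read by LiveBLAzer beta-lactamase fluorescence after 2 h at room temperature.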

[8] = p53 small molecule agonists, cell-based qHTS assay with human liver microsomes: qHTS cell viability counter screen (AID 1963579); also: nearly all actives have a fitted effect of over 45% in size; also: potency is read from the fitted curve at half-maximal effect
Method in brief: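 p53RE-bla cells (4,000/well) were pre-incubated 5 h at 37 C, then given compounds in DMSO plus human liver microsomes (0.5 mg/mL final) and NADPH (0.5 mg/mL final) for 16 h at 37 C. Viability was read by CellTiter-Glo luminescence.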

[9] = p53 small molecule agonists, cell-based qHTS assay with rat liver microsomes: qHTS cell viability counter screen (AID 1963580); also: nearly all actives have a fitted effect of over 45% in size
Method in brief: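 Intracellular ATP, by CellTiter-Glo luminescence, defines viability. HCT-116 p53RE-bla cells, 4,000 per well, were compound-treated in the presence of rat liver microsomes and NADPH for 16 h at 37 C.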

[10] = p53 small molecule agonists, cell-based qHTS assay: qHTS cell viability counter screen (AID 1963581); also: nearly all actives have a fitted effect of over 45% in size
Method in brief: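 p53RE-bla HCT-116 cells were exposed to compounds for 16 h at 37 C; after the beta-lactamase FRET read in the same wells, CellTiter-Glo was added and luminescence (intracellular ATP) read after 30 min at room temperature.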

[11] = p53 small molecule agonists, cell-based qHTS assay (AID 1963582; active = well fitted activation curve with a large enough effect in the signal ratio in the repeat runs, not every such curve was filed as active; the % refers to the signal ratio; also: potency is read from the fitted curve at half-maximal effect)
Method in brief: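 p53RE-bla beta-lactamase reporter cells rested 5 h at 37 C/5% CO2, then received compounds in DMSO by pin transfer and were incubated 16 h at 37 C. LiveBLAzer B/G FRET substrate was loaded for 2 h at room temperature before fluorescence reading.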

[12] = biological target: 5-hydroxytryptamine receptor 2A (Homo sapiens) (UniProt P28223); experiment: 5-hydroxytryptamine receptor 2A (HTR2A) small molecule antagonists, cell-based qHTS assay (AID 1963586); also: nearly all actives have a fitted effect of over 45% in size
Chain of 5-hydroxytryptamine receptor 2A (Homo sapiens) (P28223 whole entry, looked up): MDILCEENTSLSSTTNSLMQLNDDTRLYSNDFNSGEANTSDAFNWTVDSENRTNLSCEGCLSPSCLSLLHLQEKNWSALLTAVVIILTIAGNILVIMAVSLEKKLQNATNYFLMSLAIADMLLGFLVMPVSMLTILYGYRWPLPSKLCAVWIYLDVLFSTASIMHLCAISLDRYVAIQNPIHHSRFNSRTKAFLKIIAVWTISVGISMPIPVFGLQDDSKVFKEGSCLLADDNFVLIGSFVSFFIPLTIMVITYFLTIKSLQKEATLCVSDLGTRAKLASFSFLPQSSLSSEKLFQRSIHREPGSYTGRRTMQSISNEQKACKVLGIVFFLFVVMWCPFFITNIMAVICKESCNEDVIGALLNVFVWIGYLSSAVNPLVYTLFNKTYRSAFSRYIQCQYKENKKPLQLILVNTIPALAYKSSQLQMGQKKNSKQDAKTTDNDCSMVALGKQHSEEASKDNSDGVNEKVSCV
Method in brief: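 Antagonist-mode intracellular calcium assay: DOI (4 nM) added after 5 min compound pre-incubation at room temperature to dye-loaded HTR2A-CHO cells. Fluorescence followed for 3 min, sampled every second.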

[13] = biological target: 5-hydroxytryptamine receptor 2A (Homo sapiens) (UniProt P28223); experiment: 5-hydroxytryptamine receptor 2A (HTR2A) small molecule agonists, cell-based qHTS assay (AID 1963587); also: nearly all actives have a fitted effect of over 30% in size
Method in brief: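 Kinetic calcium-flux fluorescence (2 min, 1 sec intervals) after compound addition in agonist mode. HTR2A-CHO cells were cultured 18 h, then dye-loaded 1 h at 37 C.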

[14] = biological target: Muscarinic acetylcholine receptor M1 (Homo sapiens) (UniProt P11229); experiment: Cholinergic receptor muscarinic 1 (CHRM1) small molecule antagonists, cell-based qHTS assay (AID 1963588); also: nearly all actives have a fitted effect of over 40% in size
Chain of Muscarinic acetylcholine receptor M1 (Homo sapiens) (P11229 whole entry, looked up): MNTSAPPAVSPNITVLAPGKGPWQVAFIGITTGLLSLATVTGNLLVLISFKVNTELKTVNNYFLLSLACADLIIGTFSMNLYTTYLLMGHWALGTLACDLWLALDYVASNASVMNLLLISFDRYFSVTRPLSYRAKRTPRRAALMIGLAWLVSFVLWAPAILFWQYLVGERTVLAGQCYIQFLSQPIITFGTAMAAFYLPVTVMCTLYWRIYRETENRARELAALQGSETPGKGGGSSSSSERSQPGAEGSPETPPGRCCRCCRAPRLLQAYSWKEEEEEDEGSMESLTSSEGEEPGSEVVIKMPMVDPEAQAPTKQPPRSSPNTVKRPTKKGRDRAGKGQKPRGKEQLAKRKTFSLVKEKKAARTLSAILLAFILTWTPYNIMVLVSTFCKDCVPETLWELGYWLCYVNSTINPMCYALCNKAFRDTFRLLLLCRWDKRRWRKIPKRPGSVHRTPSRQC
Method in brief: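 CHRM1-CHO calcium-flux assay, antagonist mode. Cells were seeded 18 h, dye-loaded 1 h at 37 C and given compound for 5 min at RT, then acetylcholine was added at 50nM. FDSS fluorescence was read 3 min; 15 concentrations, three runs.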

[15] = cAMP Responsive Elements (CRE) small molecule agonists, cell-based qHTS assay (AID 1963590)
Method in brief: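 CRE-bla HEK 293T cells in DMEM with 10% dialyzed FBS, NEAA, pyruvate and 25 mM HEPES were plated 18 h at 37 C/5% CO2, then exposed to compounds in DMSO for 3 h before LiveBLAzer B/G FRET substrate addition.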

[16] = cAMP Responsive Elements (CRE) small molecule antagonists, cell-based qHTS assay (AID 1963591; active = well fitted inhibition curve with a large enough effect in the signal ratio in the repeat runs, not every such curve was filed as active; the % refers to the signal ratio)
Method in brief: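 CRE-bla HEK293T cells were plated 18 h at 37 °C/5% CO2, pinned with compound in DMSO, then stimulated with NKH477 at 0.25 uM final for 3 h. LiveBLAzer B/G FRET substrate was added and plates incubated 2 h at room temperature.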

[17] = biological target: Beta-2 adrenergic receptor (Homo sapiens) (UniProt P07550); experiment: Adrenergic beta2 receptor (ADRB2) small molecule antagonists, cell-based qHTS assay (AID 1963592); also: series mostly up to about 92 µM; nearly all actives have a fitted effect of over 50% in size
Chain of Beta-2 adrenergic receptor (Homo sapiens) (P07550 whole entry, looked up): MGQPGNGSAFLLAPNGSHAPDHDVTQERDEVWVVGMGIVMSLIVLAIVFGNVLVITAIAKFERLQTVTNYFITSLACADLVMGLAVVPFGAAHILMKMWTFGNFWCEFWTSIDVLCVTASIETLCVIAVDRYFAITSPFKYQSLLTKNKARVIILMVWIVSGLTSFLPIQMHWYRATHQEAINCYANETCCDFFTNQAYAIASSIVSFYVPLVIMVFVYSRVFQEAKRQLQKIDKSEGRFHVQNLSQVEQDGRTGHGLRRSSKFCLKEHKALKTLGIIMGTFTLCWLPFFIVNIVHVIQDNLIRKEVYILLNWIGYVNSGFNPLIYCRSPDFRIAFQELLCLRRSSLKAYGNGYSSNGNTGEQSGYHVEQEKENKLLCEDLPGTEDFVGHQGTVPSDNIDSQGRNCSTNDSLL
Method in brief: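 Cells (CHO, stable ADRB2 overexpression) incubated 18-20hr at 37C; compounds added from DMSO; agonist mix (1nM isoproterenol, 100uM IBMX, 25uM Ro-20-1724) added; 0.5hr RT; d2-cAMP and anti-cAMP-cryptate added; 1hr RT; 665/615 nm read.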

[18] = biological target: D(2) dopamine receptor (Homo sapiens) (UniProt P14416); experiment: Dopamine D2 receptor (DRD2) small molecule agonists, cell-based qHTS assay (AID 1963594); also: nearly all actives have a fitted effect of over 35% in size
Chain of D(2) dopamine receptor (Homo sapiens) (P14416 whole entry, looked up): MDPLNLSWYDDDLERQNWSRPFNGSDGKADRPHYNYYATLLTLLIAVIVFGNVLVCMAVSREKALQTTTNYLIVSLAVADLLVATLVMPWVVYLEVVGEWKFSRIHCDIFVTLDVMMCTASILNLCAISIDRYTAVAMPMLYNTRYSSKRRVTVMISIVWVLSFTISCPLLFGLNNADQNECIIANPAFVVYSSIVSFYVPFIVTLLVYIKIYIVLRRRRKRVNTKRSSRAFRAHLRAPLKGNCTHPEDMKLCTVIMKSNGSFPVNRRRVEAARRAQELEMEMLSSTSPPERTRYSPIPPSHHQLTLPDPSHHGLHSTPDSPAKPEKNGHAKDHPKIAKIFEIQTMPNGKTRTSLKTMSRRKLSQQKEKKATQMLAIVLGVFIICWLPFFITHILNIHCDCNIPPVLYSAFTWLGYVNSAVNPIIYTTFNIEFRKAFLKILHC
Method in brief: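 cAMP accumulation in DRD2-HEK293 cells measured by HTRF after 1 h detection; compounds added 10 min before NKH477 (200nM […]) forskolin-analogue stimulation, 30 min at room temperature, with Ro20-1724 present at 0.1 mM final.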

[19] = biological target: D(2) dopamine receptor (Homo sapiens) (UniProt P14416); experiment: Dopamine D2 receptor (DRD2) small molecule antagonists, cell-based qHTS assay (AID 1963595; active = well fitted inhibition curve with a large enough effect in the signal ratio in the repeat runs, with a control signal flat; the % refers to the signal ratio)
Method in brief: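 In this cell-based antagonist screen, compounds act for 10 min at room temperature before a 30 min challenge with 12 nM quinpirole and 200 nM NKH477. cAMP is quantified by HTRF competition in DRD2-HEK293 cells containing 0.1 mM Ro20-1724.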

[20] = biological target: Muscarinic acetylcholine receptor M1 (Homo sapiens) (UniProt P11229); experiment: Cholinergic receptor muscarinic 1 (CHRM1) small molecule agonists, cell-based qHTS assay (AID 1963589); also: nearly all actives have a fitted effect of over 35% in size
Method in brief: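 CHO cells stably expressing human CHRM1, seeded 18 h at 37 C/5% CO2, dye-loaded 1 h at 37 C, then given compound in agonist mode; intracellular calcium fluorescence read kinetically at 1 s intervals. Fifteen concentrations, three independent runs.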

Measured: Potency

CC1=CCC(=C(C)C)CC1
not listed: [20]
inactive: all other assays above

CC(C)(C)C(=O)OCOC(=O)[C@@H]1N2C(=O)[C@@H](NC(=O)[C@H](N)c3ccccc3)[C@H]2SC1(C)C
not listed: [15] | [16]
inactive: all other assays above

CCOC(=O)C(=O)CCc1ccccc1
not listed: [15] | [16] | [17]
inactive: all other assays above

CCC(CO)(CO)[N+](=O)[O-]
not listed: [19] | [20]
inactive: all other assays above

CCC(C)(C)C(=O)O
not listed: [20]
inactive: all other assays above

CCO[Si](C)(CCCOCC1CO1)OCC (stereo unspecified)
not listed: [15] | [16]
inactive: all other assays above

O=C1c2ccccc2C(=O)C1(O)O
active: [2] 61.4 µM | [8] 36.5 µM | [11] 36.5 µM
not listed: [15] | [16] | [18]
inactive: all other assays above
